Source: PubChem
PMK inhibit = S. pneumoniae PMK inhibitors, primary screen, biochemical, mevalonate pathway, pilot trial included; AID 539, 2006; inhibition, % at 10 µM; purified PMK, PK/LDH-coupled NADH absorbance 340 nm; hit rate 0.49% among 65,000; phosphomevalonate kinase (Streptococcus pneumoniae D39);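 active = top-ranked compounds by inhibition in the single 10 µM screen, taking a fixed number of the strongest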
MK inhibit = S. pneumoniae MK inhibitors, primary screen, biochemical, PK/LDH-coupled NADH absorbance; purified MK, PK/LDH-coupled NADH absorbance 340 nm; inhibition, % at 10 µM; hit rate 0.48% among 65,000;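 active = ranked among the strongest by inhibition in the single 10 µM screen, a fixed top-ranked set picked for dose follow-up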
Fluor 339 460 = intrinsic fluorescence of library compounds, ex339/em460 – biochemical, MLSMR library, data from DPM-DC assay, artefact control, profiling panel; compound autofluorescence, ex339/em460 nm, NADH buffer; hits give high values; 1 = no-compound wells, NADH background; fluorescence fold increase at 10 µM; hit rate 5.5% among 65,000;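 active = at 10 µM, mean starting fluorescence two-fold or more over control wells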;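 note: signal is the first read of a kinetic run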
Spn DPM-DC inh = S. pneumoniae DPM-DC inhibitors, primary screen, biochemical, PK/LDH-coupled NADH fluorescence; diphosphomevalonate decarboxylase (Streptococcus pneumoniae D39); AID 556, 2006; purified DPM-DC; hit rate 0.49% among 65,000; calls only at 10 µM;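 active = the 320 compounds with the highest percent inhibition in the single-dose primary screen, excluding strongly autofluorescent ones, cut at about 32% in these data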;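 note: kinetic rate of NADH fluorescence loss reporting ADP formed by the decarboxylase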
Abs 340nm = compound light absorbance at 340 nm, profiling panel, artefact control, biochemical, MLSMR library, data from PS, PMK, MK assays; 65,000 tested, under 10 active; AID 708, 2007; compound absorbance at 340 nm, fold over control; fold change at 10 µM;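 active = at 10 µM dose, initial 340 nm absorbance at least 2 fold that of control wells; inactive = change under 2 fold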;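 note: initial absorbance extrapolated from kinetic A340 decline of NADH oxidation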
NADH enzymes = inhibitors of PK/LDH coupling enzymes, profiling panel, artefact control, biochemical, MLSMR library. coupled PK/LDH NADH assays, four targets. AID 774, 2007. hit rate 0.02% among 65,000. IC50, µM (series often up to 10 µM);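 active = single-dose screening hits from any of four coupled enzyme assays that gave an IC50 when retested across doses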;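 note: the DPM-DC format reads NADH fluorescence rather than 340 nm absorbance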
Each line names hits and unclear results; the compound was inactive in the other large screens. Rows were chosen to be rich in hits. Some 6.3% of all compounds tested hit in one or more screens of this group.

CCOc1ccc(-n2c(Cc3ccccc3)nnc2SCc2c(C)noc2C)cc1	none
COc1cccc(C(=O)Nc2cc(C)c3c(=O)oc4ccccc4c3n2)c1	none
CCc1c(C)c2cc(Cl)c(O)c(CN(C)C)c2oc1=O	Fluor 339 460 3.68 (not shown: Spn DPM-DC inh)
COc1ccccc1N1CCN(C(=O)CN(c2ccccc2OC)S(=O)(=O)c2ccccc2)CC1	none
Cc1ccsc1C1C(C(=O)O)c2ccccc2C(=O)N1C (configuration not stated)	PMK inhibit 85, MK inhibit 53, Spn DPM-DC inh active
Fc1cccc(Cl)c1-c1nnc2ccc(N3CCOCC3)nn12	none
Cc1cccn2c(=O)c3cc(C(=O)N4CCN(c5ccccc5)CC4)n(C)c3nc12	Fluor 339 460 5 (not shown: Spn DPM-DC inh)
COc1cccc(-n2nnc3c(=O)n(CC(=O)N4CCCc5ccccc54)cnc32)c1	none
N#Cc1nc(-c2ccc(F)cc2)oc1N1CCCC1	Fluor 339 460 2.4 (not shown: Spn DPM-DC inh)
Nc1nc2ccccc2nc1N	Fluor 339 460 2.1
COC(=O)COc1cc(C)cc2oc(=O)c(CC(=O)OC)c(C)c12	Fluor 339 460 2.12 (not shown: Spn DPM-DC inh)
COc1ccc(Cl)cc1NC(=O)C1CCCN(S(=O)(=O)c2cccc3nonc23)C1 (configuration not stated)	MK inhibit 54
COC(=O)[C@H]1CCCN1C(=O)Nc1cccc(Oc2c(F)c(F)c(F)c(F)c2F)c1	none
O=C(c1cnn2c1NC(c1ccco1)CC2C(F)(F)F)N1CCN(c2cccc(Cl)c2)CC1 (configuration not stated)	none
CCN(CC)CCCNC(=O)c1cc2c(-c3ccc(Cl)cc3)nn(C)c2s1	Fluor 339 460 2.14 (not shown: Spn DPM-DC inh)
Oc1ccc(-c2nc3ccccn3c2NCc2ccc3c(c2)OCO3)cc1	Fluor 339 460 3.7 (not shown: Spn DPM-DC inh)
COC(=O)C1=C(N)Oc2cc(C)n(CC3CCCO3)c(=O)c2C1c1ccc(Cl)cc1 (configuration not stated)	none
CCCN(CCC)C(=O)CSc1nc2ccccc2c(=O)n1C1CCCC1	none
CCCCOc1ccc(S(=O)(=O)Nc2cccnc2)cc1	none
C=CCN(CC=C)c1nc2ccccc2nc1C(C#N)C(=O)OCCOC (configuration not stated)	Fluor 339 460 2.2
CC1=C(C(=O)N2CCCCC2)C(c2cccs2)C2=C(CCCC2=O)N1 (configuration not stated)	Fluor 339 460 2.1 (not shown: Spn DPM-DC inh)
CCCCN(C)CCNC(=O)c1ccc2c(c1)NC(=O)C(N1CCCCC1)S2 (configuration not stated)	none
COC(=O)c1ccc(C)c(NS(=O)(=O)c2ccc(OC)cc2)c1	none
COc1ccc2c(c1)c1ncn(Cc3ccco3)c(=O)c1n2C	Fluor 339 460 3.7 (not shown: Spn DPM-DC inh)
COC(=O)c1[nH]c2ccc(C)cc2c1NC(=O)C1=COCCO1	none
COc1ccc(CN2C(=O)c3ccccc3C2C(=O)NC2CCCC2)c(OC)c1 (configuration not stated)	PMK inhibit 25
Cc1cccc(NC(=O)CN2C(=O)COc3ccc(Cl)cc32)c1C	none
CC1Oc2ccccc2N(CC(=O)NCCc2ccccc2)C1=O (configuration not stated)	none
COc1cccc(C(=O)N2CCN(Cc3ccc4c(c3)OCO4)CC2)c1OC	none
CCc1cc2c(=O)c(-c3nc4ccccc4n3C)coc2c(CN2CCN(C)CC2)c1O	Fluor 339 460 2.6
CC(=O)Nc1cccc(Oc2cc(C#N)c(C#N)cc2N2CCCCCC2)c1	none
Cc1csc2ncc(C(=O)NCc3ccccn3)c(=O)n12	Fluor 339 460 2.1 (not shown: Spn DPM-DC inh)
CCOC(=O)C(C(=O)OCC)C(=O)c1cc(OC)c(OC)c(OC)c1	none
O=c1n(Cc2ccccc2)c2cc(Cl)cnc2n1Cc1ccccc1	Fluor 339 460 2.8
COCCOc1ccc(C(F)(F)F)cc1Nc1nc2ccccc2o1	none
CCCCC(=O)Nc1nn(CCC)c2nc3ccccc3cc12	none
COc1ccc(-c2cc(C(F)(F)F)n3ncc(C(=O)NCc4ccco4)c3n2)cc1	Fluor 339 460 2.2 (not shown: Spn DPM-DC inh)
COCCn1c(N)c(C(=O)Nc2sc3c(c2C(=O)OC)CCCC3)c2nc3ccccc3nc21	none
O=C(CCN1CCN(Cc2ccccc2)CC1)Nc1cccc(Cl)c1	none
CCN(C(=O)COc1cc(=O)n(C)c2ccccc12)c1cccc(Cl)c1	none
CC(C)(C)S(=O)(=O)c1ccc2nc3c(n2c1)CCCC3	Fluor 339 460 3.9 (not shown: Spn DPM-DC inh)
CC(=O)C1=C(C)Nc2ncnn2C1c1ccc(Cl)cc1 (configuration not stated)	none
COc1cc2cc(C(=O)Nc3ccccc3)c(N)nc2cc1OC	Fluor 339 460 2.27 (not shown: Spn DPM-DC inh)
CCCCS(=O)(=O)NC1=NCN(CCOC(=O)c2ccccc2)CN1	none
Cn1c2ccccc2c2c(C(=O)NCc3ccco3)cn(C3CCCCC3)c(=O)c21	Fluor 339 460 2.1 (not shown: Spn DPM-DC inh)
CC1CCN(c2nc(-c3ccco3)c3c(c2C#N)CC(C)(C)OC3)CC1	Fluor 339 460 2.1 (not shown: Spn DPM-DC inh)
COc1ccc(-c2nc(N3CCCC3)nc3nn4c(C)cc(C)nc4c23)cc1	Fluor 339 460 2.2
O=C(NC1CCCCCCC1)c1ccccc1O	Fluor 339 460 3
Oc1ccc(-c2n[nH]c(=S)n2Cc2ccccc2)cc1	MK inhibit active
COC(=O)CNC(=O)COC(=O)c1cc(Cl)cc(Cl)c1N	Fluor 339 460 3.37 (not shown: Spn DPM-DC inh)
O=C(COC(=O)c1n[nH]c2ccccc12)NC(=O)NC12CC3CC(CC(C3)C1)C2	none
CCN(CC)C(=O)c1sc2nc(-c3ccncc3)[nH]c(=O)c2c1C	Fluor 339 460 5 (not shown: Spn DPM-DC inh)
Cc1cc(O)c(C(C)C)cc1NS(=O)(=O)c1ccccc1	none
CCOC(=O)c1oc2nc(C(C)C)c3c(c2c1N)CCC3	Fluor 339 460 3.81 (not shown: Spn DPM-DC inh)
CC(C)Cn1c(SCC(=O)NC(=O)NC2CCCC2)nc2ccccc21	none
CC1(C)Cc2ccccc2-c2nnc(SCC(=O)N3CCN(c4ccccc4)CC3)n21	none
Clc1ccc(N2CCN(c3ncnc4c3oc3ccccc34)CC2)cc1	Fluor 339 460 3.7 (not shown: Spn DPM-DC inh)
CCOC(=O)c1sc2nc(NC(=O)c3cccs3)sc2c1C	Fluor 339 460 2.1 (not shown: Spn DPM-DC inh)
CN1CCN(CCCNC(=O)c2cc3c(-c4ccc(Cl)cc4)nn(C)c3s2)CC1	Fluor 339 460 2.15 (not shown: Spn DPM-DC inh)
Cc1nc2ccc(C(=O)O)cc2c2c1CC(C)S2 (configuration not stated)	Fluor 339 460 3.04 (not shown: Spn DPM-DC inh)
COC(=O)c1[nH]c2ccc(Cl)cc2c1NC(=O)CCN1CCN(C2CCCCC2)CC1	none
CCCCN(CCCC)CCNC(=O)Cc1nc2c(c(=O)[nH]c(=O)n2C)n1C	none
CCN(CC)c1ccc2c(c1)CCCN2	none
Cc1cc2c(N=O)c(NO)ccc2[nH]1	none
COc1cc2ccccc2cc1C(=O)Nc1cccnc1	none
